Laboratory results as given in the OligoGym collection.

The sequences below were run against LUC7L2 (assay: pooled miR-30 sensor sort-seq; sequence = guide strand). Details: shRNA.
Further: reference of the scale not given here.

Sequence	sensor-assay potency score (higher = more potent)
TTGCATACTCTGTCATCACTGA	0.248
TCTCTTGAACTCCTGTCTCTGT	-0.457
TTTGGATCGAGTTCTCCTCTTG	-0.398
TAATCTCTTCTTGAGTTTCTGC	-0.17
TACTTCATCCATTACTTTCTGG	-0.257
TTGAGAAGGTGACTCTTGCATA	-0.354
TTAACTCATGAACACGTTCTGC	-0.686
TGTCTCTGTCACATGATGCTAA	-0.366
TTGGATCGTTCTCTGCTCCTAT	0.469
TAGAACATCCTGAACATAGCAA	0.289
TTTGCTGCTACTTCAGCACTAA	-0.0299

These sequences were tested against LY6K in the same assay as above. Details: shRNA.

Sequence	sensor-assay potency score (higher = more potent)
TCTATTGTCACCCTCGTCCGTT	-0.102
TTTCTCTCTCACAAACATGACA	-1.23
TCTTTGAACACTGATGAGTTGA	-0.353
TAATGCAACAGGTGACAACGGT	-0.099
TAGCGAATTTTACAACACTTGA	-0.625
TATTCTTTGAACACTGATGAGT	-0.623
AAACATGACACCACACTCTATT	-0.883
TTGAACACTGATGAGTTGATAG	-0.979
TTGGCGTCTGTCCACACCCGCG	-1.54
AATTTTACAACACTTGAGGTAA	-0.3
TCTCTCACAAACATGACACCAC	0.0962
TCTCCATCGCTGCACAACCAGC	-1.92

What follows are sequences tested against LY96 in the same assay as above. Details: shRNA.

Sequence	sensor-assay potency score (higher = more potent)
TTGTATTCACAGTCTCTCCCTT	0.102
TAGGATGACAAACTCCAAGCAA	-0.085
TTGCTTTAAATCTCTCCTTGGA	0.126
TTCAACAACACATTTGTATTTT	-1.05
TAAATCTCTCCTTGGAATGTAG	-0.351
TGTATGAAATACTTGCATCGGA	-0.274
TATAATTGCTTTAAATCTCTCC	0.0244
TAGGTGTATGAAATACTTGCAT	-0.275
TTGTTGTATTCACAGTCTCTCC	-1.2
AATAGCTTCAACAACACATTTG	-1.65
AATTGCTTTAAATCTCTCCTTG	-0.268
TAATCGTCATCAGATCCTCGGC	-0.407

The sequences below were run against LYPD3 in the same assay as above. Details: shRNA.

Sequence	sensor-assay potency score (higher = more potent)
TTCATCCTGGACACAGCCCCGG	-0.847
TTGAGCTTGGCGTTGCAGCGAT	-0.598
TCATCCTGGACACAGCCCCGGA	-1.53
